These results are taken from PubChem BioAssay (NCI).

Structures are written as SMILES. The panel holds about 83,000 compounds, 20% with a hit somewhere; the sample as a whole holds those more often.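 How to read the values: 0–100, growth inhibition (40 = 60% inhibited); 0, no net growth; -100 to 0, cell death (-40 = 40% of starting cells died; -100 = all dead).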 Active and inactive are the calls of the source. The calls were made as follows: active = growth percent below 10; inactive = the rest.

In one assay the test system is SK-OV-3 ovarian. Briefly: NCI-60 one-dose screen, 48 h (100 = growth as untreated, 0 = no growth, -100 = all killed). Conditions: 10 µM unless noted.
In the case of `Cn1cc(C2=C(c3cn(C4CCN(Cc5ccccn5)CC4)c4ccccc34)C(=O)NC2=O)c2ccccc21`, the growth was 83.5% (inactive).
Regarding `O=C1OCCC1Br` (centres undefined), the growth is 99.4% (inactive).
As for `CC(CO)NC1CCCCC1` (centres undefined), the growth is 111% (inactive).
Take `CC[C@H](C)[C@H](NC(=O)C12CC(NC(C)=O)(C1)C2)C(=O)N(C)[C@H](C[C@@H](OC(C)=O)c1nc(C(=O)N[C@@H](Cc2ccccc2)C[C@H](C)C(=O)OC)cs1)C(C)C`: the growth was 27% (inactive).
`CC[C@H](C)[C@H](NC(=O)NC(C)(C)C)C(=O)N(C)[C@H](C[C@@H](OC(C)=O)c1nc(C(=O)N[C@@H](Cc2ccccc2)C[C@H](C)C(=O)OC)cs1)C(C)C`: the growth was 14.9% (inactive).
On the same count and under the same terms, next, `ClCCN(CCCl)Cc1ccc(Nc2ccnc3cc(Cl)ccc23)cc1`: 53.5% (inactive); `O=C(N/N=C\c1ccc(N(CCCl)CCCl)cc1)c1cccc([N+](=O)[O-])c1`: 82.7% (inactive); `O=[N+]([O-])c1c(Br)sc(Br)c1[N+](=O)[O-]`: 98.7% (inactive).
Take `CC12CC(=O)C3(SC#N)C(CCC4=CC(=O)CCC43C)C1CCC2=O` (centres undefined): the growth was 109% (inactive).
For `CCn1c2ccccc2c2cc(C(=O)c3ccc(C)c4ccccc34)ccc21`, the growth is 25.4% (inactive).
The same measure, in the same setting: to `COc1ccc([As]=[As]c2ccc(OC)c(NCS(=O)(=O)O)c2)cc1NCS(=O)(=O)O` (centres undefined) belongs 91.6% (inactive); to `NC1CC2CCCCC2CC1(O)c1ccccc1` (centres undefined), 107% (inactive).
For the molecule `N/C(=N/N=C/c1ccncc1)N[N+](=O)[O-]`, the growth was 111% (inactive).
Take `O=C1CCC2(O)[C@@H]3Cc4ccc(O)c5c4[C@]2(CCN3Cc2ccoc2)C1O5` (some centres undefined): the growth is 105% (inactive).
Still for that read-out and setting: to `CCOP(=O)(Nc1ccc2c(c1)/C(=N/NC(N)=S)c1ccccc1-2)OCC` belongs 114% (inactive).
Still for that read-out and setting: to `O=C(N/N=C\c1ccc(N(CCCl)CCCl)cc1Cl)c1cccnc1` belongs 95.3% (inactive); to `COC(=O)CCc1c[nH]c2ccc(N(CCCl)CCCl)cc12`, 66.4% (inactive); to `COc1cc(C=Nc2cccc(C(=O)O)c2)ccc1N(CCCl)CCCl`, 110% (inactive).
On the same count and under the same terms, to `C/C(CC(C)(C)N1CC1)=N\NC(=O)Nc1cccc2ccccc12` belongs 79.3% (inactive); to `CCCCNC(c1ccc(Cl)cc1)C(O)c1ccc(Cl)cc1` (centres undefined), 79.6% (inactive); to `O=C(O)CNC(=O)C(Cl)(Cl)Cl`, 108% (inactive).
Consider `CC1(C)[C@H](O)[C@H](F)C[C@@]2(C)Oc3ccc(C(=O)Nc4ccc5c(c4)NC(=O)C54CCN(CCCCC#N)CC4)cc3C[C@H]12`, for which the growth is 17.7% (inactive).
On the same count and under the same terms, to `COC(=O)[C@@H](C)C[C@H](Cc1ccccc1)NC(=O)c1csc([C@@H](C[C@H](C(C)C)N(C)C(=O)[C@@H](NC(=O)[C@H]2CCCCN2C)C(C)C)OC(C)=O)n1` belongs 13.4% (inactive).
On the same count and under the same terms, to `N#CCCNc1ccccc1` belongs 121% (inactive); to `CCCCCC1(CCBr)C(=O)NC(=O)NC1=O`, 99.1% (inactive).
As to `CC[C@H](C)[C@H](NC(=O)[C@H]1CCCCN1C)C(=O)N(C)[C@H](CCc1nc(C(=O)N[C@@H](Cc2ccccc2)C[C@H](C)C(=O)OC)cs1)C(C)C`, the growth is 8.81% (active).
Still for that read-out and setting: to `COC(=O)[C@@H](C)C[C@H](Cc1ccccc1)NC(=O)c1csc([C@@H](C[C@H](C(C)C)N(C)C(=O)[C@@H](NC(=O)[C@H]2CCCCN2C)C(C(F)(F)F)C(F)(F)F)OC(C)=O)n1` belongs 16.4% (inactive); to `NC(CCl)CCl`, -100% (active); to `[Cl][Hg][n]1c(-c2ccco2)nc2ccccc21`, 119% (inactive).
As to `Cc1cc(N(CCCl)CCCl)ccc1C=Nc1ccccc1-c1ccccc1`, the growth was 98.6% (inactive).
With `CCC1CN1CCCCN1CC1CC` (centres undefined), the growth is 110% (inactive).
In the case of `COC(=O)[C@@H](C)C[C@H](Cc1ccccc1)NC(=O)c1csc([C@@H](C[C@H](C(C)C)N(C)C(=O)[C@@H](NC(=O)C23CC(NC(C)=O)(C2)C3)C2CC2)OC(C)=O)n1`, the growth was 78.9% (inactive).
Same read-out and setting: to `O=[N+]([O-])CC(O)C(Cl)(Cl)Cl` (centres undefined) belongs 100% (inactive).
Consider `O=[N+]([O-])c1ccc(OP(=O)(CCl)N(CCCl)CCCl)cc1` (centres undefined), for which the growth was 106% (inactive).
Regarding `CCOc1ccc(/C=C/[N+](=O)[O-])cc1`, the growth was 111% (inactive).
As to `CN(C)CCCOc1ccc2c(c1)c(C(=O)C(=O)NCCO)cn2Cc1ccccc1`, the growth is 110% (inactive).
On to `O=C(CC1(O)C(=O)Nc2ccc(Cl)cc21)c1ccc(C(=O)NCC2CCC3(CC2)OOC2(CCCCC2)OO3)cc1` (centres undefined), for which the growth was 57.2% (inactive).

A further assay has as its system IGROV1 ovarian. Described as above. Conditions: 10 µM unless noted.
As for `Cn1cc(C2=C(c3cn(C4CCN(Cc5ccccn5)CC4)c4ccccc34)C(=O)NC2=O)c2ccccc21`, the growth is 33.9% (inactive).
On the same count and under the same terms, to `O=C1OCCC1Br` (centres undefined) belongs 110% (inactive).
As for `CC(CO)NC1CCCCC1` (centres undefined), the growth was 102% (inactive).
The same measure, in the same setting: next, `CC[C@H](C)[C@H](NC(=O)C12CC(NC(C)=O)(C1)C2)C(=O)N(C)[C@H](C[C@@H](OC(C)=O)c1nc(C(=O)N[C@@H](Cc2ccccc2)C[C@H](C)C(=O)OC)cs1)C(C)C`: 35.4% (inactive); `CC[C@H](C)[C@H](NC(=O)NC(C)(C)C)C(=O)N(C)[C@H](C[C@@H](OC(C)=O)c1nc(C(=O)N[C@@H](Cc2ccccc2)C[C@H](C)C(=O)OC)cs1)C(C)C`: 24.5% (inactive); `ClCCN(CCCl)Cc1ccc(Nc2ccnc3cc(Cl)ccc23)cc1`: 55.4% (inactive).
The same measure, in the same setting: next, `O=C(N/N=C\c1ccc(N(CCCl)CCCl)cc1)c1cccc([N+](=O)[O-])c1`: 76.8% (inactive).
As to `O=[N+]([O-])c1c(Br)sc(Br)c1[N+](=O)[O-]`, the growth was 3.28% (active).
As to `CC12CC(=O)C3(SC#N)C(CCC4=CC(=O)CCC43C)C1CCC2=O` (centres undefined), the growth is 99.2% (inactive).
Regarding `CCn1c2ccccc2c2cc(C(=O)c3ccc(C)c4ccccc34)ccc21`, the growth is 21.4% (inactive).
On to `COc1ccc([As]=[As]c2ccc(OC)c(NCS(=O)(=O)O)c2)cc1NCS(=O)(=O)O` (centres undefined), for which the growth was 5.53% (active).
On the same count and under the same terms, to `NC1CC2CCCCC2CC1(O)c1ccccc1` (centres undefined) belongs 102% (inactive); to `N/C(=N/N=C/c1ccncc1)N[N+](=O)[O-]`, 108% (inactive); to `O=C1CCC2(O)[C@@H]3Cc4ccc(O)c5c4[C@]2(CCN3Cc2ccoc2)C1O5` (some centres undefined), 112% (inactive).
As for `CCOP(=O)(Nc1ccc2c(c1)/C(=N/NC(N)=S)c1ccccc1-2)OCC`, the growth was 132% (inactive).
Still for that read-out and setting: next, `O=C(N/N=C\c1ccc(N(CCCl)CCCl)cc1Cl)c1cccnc1`: 37% (inactive); `COC(=O)CCc1c[nH]c2ccc(N(CCCl)CCCl)cc12`: 65.6% (inactive); `COc1cc(C=Nc2cccc(C(=O)O)c2)ccc1N(CCCl)CCCl`: 97% (inactive).
Still for that read-out and setting: to `C/C(CC(C)(C)N1CC1)=N\NC(=O)Nc1cccc2ccccc12` belongs 38.8% (inactive).
On the same count and under the same terms, next, `CCCCNC(c1ccc(Cl)cc1)C(O)c1ccc(Cl)cc1` (centres undefined): 27% (inactive); `O=C(O)CNC(=O)C(Cl)(Cl)Cl`: 100% (inactive); `CC1(C)[C@H](O)[C@H](F)C[C@@]2(C)Oc3ccc(C(=O)Nc4ccc5c(c4)NC(=O)C54CCN(CCCCC#N)CC4)cc3C[C@H]12`: 63.2% (inactive).
With `COC(=O)[C@@H](C)C[C@H](Cc1ccccc1)NC(=O)c1csc([C@@H](C[C@H](C(C)C)N(C)C(=O)[C@@H](NC(=O)[C@H]2CCCCN2C)C(C)C)OC(C)=O)n1`, the growth is 25.7% (inactive).
Take `N#CCCNc1ccccc1`: the growth is 119% (inactive).
Same read-out and setting: to `CCCCCC1(CCBr)C(=O)NC(=O)NC1=O` belongs 112% (inactive); to `CC[C@H](C)[C@H](NC(=O)[C@H]1CCCCN1C)C(=O)N(C)[C@H](CCc1nc(C(=O)N[C@@H](Cc2ccccc2)C[C@H](C)C(=O)OC)cs1)C(C)C`, 26.8% (inactive); to `COC(=O)[C@@H](C)C[C@H](Cc1ccccc1)NC(=O)c1csc([C@@H](C[C@H](C(C)C)N(C)C(=O)[C@@H](NC(=O)[C@H]2CCCCN2C)C(C(F)(F)F)C(F)(F)F)OC(C)=O)n1`, 20.2% (inactive).
For the molecule `NC(CCl)CCl`, the growth is 110% (inactive).
On to `[Cl][Hg][n]1c(-c2ccco2)nc2ccccc21`, for which the growth is 90.5% (inactive).
On the same count and under the same terms, next, `Cc1cc(N(CCCl)CCCl)ccc1C=Nc1ccccc1-c1ccccc1`: 47.8% (inactive).
Same read-out and setting: next, `CCC1CN1CCCCN1CC1CC` (centres undefined): 102% (inactive); `COC(=O)[C@@H](C)C[C@H](Cc1ccccc1)NC(=O)c1csc([C@@H](C[C@H](C(C)C)N(C)C(=O)[C@@H](NC(=O)C23CC(NC(C)=O)(C2)C3)C2CC2)OC(C)=O)n1`: 49.4% (inactive).
Still for that read-out and setting: next, `O=[N+]([O-])CC(O)C(Cl)(Cl)Cl` (centres undefined): 102% (inactive); `O=[N+]([O-])c1ccc(OP(=O)(CCl)N(CCCl)CCCl)cc1` (centres undefined): 104% (inactive).
With `CCOc1ccc(/C=C/[N+](=O)[O-])cc1`, the growth is 86.5% (inactive).
Regarding `CN(C)CCCOc1ccc2c(c1)c(C(=O)C(=O)NCCO)cn2Cc1ccccc1`, the growth is 99.6% (inactive).
Same read-out and setting: next, `O=C(CC1(O)C(=O)Nc2ccc(Cl)cc21)c1ccc(C(=O)NCC2CCC3(CC2)OOC2(CCCCC2)OO3)cc1` (centres undefined): -18.6% (active).
